Giardia killer: Small Molecules that selectively kill Giardia lamblia: qHTS; Giardia lamblia trophozoite viability; activity change, % at 7.66 µM, hits read low; 340,000 compounds, 0.15% hits; in the data active = activity change below about -80%; inconclusive = between about -30% and that limit;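 note: parasites exposed to compound for two days anaerobically before the ATP read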
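Each well holds 100 Giardia trophozoites and compound. After two days (48 hrs) at 37 deg C in anaerobic conditions, ATP is quantified by luminescence.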
ELG1 DNA repair: qHTS screen for small molecules that inhibit ELG1-dependent DNA repair in human embryonic kidney (HEK293T) cells expressing luciferase-tagged ELG1 | HEK293T ELG1-luciferase reporter, luminescence, 16 h; DNA damage induced by 5-fluorouridine | Potency, µM (top dose mostly 46.1 µM), usual class: inhibitors | 330,000 compounds, 2.3% hits; note: nearly all actives have a fitted effect of over 55% in size
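HEK293T cells expressing luciferase-tagged ELG1 (2,000/well) received 5-Fluorouridine plus compound or DMSO for 16 hr at 37 °C. Luciferase was read by ONE-Glo luminescence after 30 min at room temperature.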
RORgamma inh: qHTS for inhibitors of ROR gamma transcriptional activity. Drosophila S2 Gal4-RORgamma UAS-luciferase reporter, 20 h. Potency, µM (doses to about 53.6 µM), actives largely listed as inhibitors. AID 2551, 2010. 310,000 compounds, 5.4% hits. Nuclear receptor ROR-gamma (Mus musculus), P51450; note: nearly all actives have a fitted effect of over 60% in size
Target sequence (P51450 whole entry, looked up, the tested form may be a part): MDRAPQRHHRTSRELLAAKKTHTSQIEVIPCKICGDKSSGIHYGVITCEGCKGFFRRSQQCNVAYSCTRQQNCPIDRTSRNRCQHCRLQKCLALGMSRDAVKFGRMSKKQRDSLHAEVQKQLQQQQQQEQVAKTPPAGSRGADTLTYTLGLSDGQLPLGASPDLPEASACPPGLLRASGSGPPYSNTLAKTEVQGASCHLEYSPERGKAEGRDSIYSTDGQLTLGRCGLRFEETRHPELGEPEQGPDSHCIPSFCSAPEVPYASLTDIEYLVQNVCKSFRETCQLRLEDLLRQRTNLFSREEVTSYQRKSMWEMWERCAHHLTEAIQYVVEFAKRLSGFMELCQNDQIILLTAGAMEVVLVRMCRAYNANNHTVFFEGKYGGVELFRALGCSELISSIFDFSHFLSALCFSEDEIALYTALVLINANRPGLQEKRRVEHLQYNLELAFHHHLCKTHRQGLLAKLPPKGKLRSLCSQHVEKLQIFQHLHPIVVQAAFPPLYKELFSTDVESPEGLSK
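Stably transfected Drosophila Schneider cells are the test system, with ROR gamma fused to Gal4 and luciferase under UAS control; luminescence is read after 20 hr of 700 uM copper sulfate induction at ambient temperature.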
p53 reactivation: qHTS assay for re-activators of p53 using a Luc reporter. Potency, µM (doses to about 92.2 µM), hits mostly activators. 320,000 compounds, 0.063% hits. H1299 p53-A138V BP100-luciferase reporter, luminescence, 24 h; note: nearly all actives have a fitted effect of over 45% in size
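H1299 (p53-null), stable ts p53-A138V + BP100-Luc; 1000 cells/well, Opti-MEM/10% FBS; cpd 4 pt, 1:5; 24 h, 37 deg C, 5% CO2; detection reagent 10 min RT; luminescence.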
BRCA1 expr up: qHTS Assay to Identify Small Molecule Activators of BRCA1 Expression. MCF7-BRCA1-FFLuc reporter, luminescence, 48 h; response scale: scaled: vehicle 0%, 10 µM genistein 100%. Potency, µM (top dose mostly 46.1 µM), actives largely listed as activators. 380,000 compounds, 1.1% hits; note: nearly all actives have a fitted effect of over 80% in size
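Using MCF7 cells harboring a BRCA1 firefly luciferase reporter, plated 2 h before compound pinning, the screen measured luminescence after 48 h incubation. Responses were normalized to DMSO and 10 microM genistein, then fitted for concentration-effect.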
Gal4-VP16 FLuc: VP16 counterscreen qHTS for inhibitors of ROR gamma transcriptional activity; 310,000 compounds, 3.5% hits; Potency, µM (titrated, usually from 53.6 µM), usual class: inhibitors; Drosophila S2 Gal4-VP16 UAS-luciferase, luminescence, 20 h; AID 2546, 2010;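 note: Gal4-VP16 expression switched on by copper sulfate through the metallothionein promoter; nearly all actives have a fitted effect of over 50% in size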
Hits are given with their value; i = inactive; ? = inconclusive; nt = not tested or not shown. This is a sample that favours compounds with a hit; in the whole collection about 7.6% have one here. Unless noted, calls come from the whole dose curve; as a rule, active = well fitted curve in the direction sought with a large enough effect; inconclusive = small, poorly fitted or top-dose-only effect, or another doubt; inactive = no such curve, though single readings can be large; an effect the other way counts as inactive or inconclusive.

SMILES | Giardia killer | ELG1 DNA repair | RORgamma inh | p53 reactivation | BRCA1 expr up | Gal4-VP16 FLuc
O=c1[nH]c(CN(CCc2ccccc2)S(=O)(=O)c2ccc(Cl)cc2)nc2ccccc12 | i | ? | 4.5µM | ? | i | 6.3µM
Cc1ccc(NC(=S)c2ccccc2)cc1 | i | ? | 11µM | ? | 1.3µM | ?
S=c1[nH]nc(-c2ccco2)n1-c1ccc(Cl)cc1 | i | i | 8.9µM | i | i | i
O=C(O)COc1ccc(Oc2ccccc2)cc1 | i | i | ? | i | i | 13µM
COc1cc(CC(NC(C)=O)C(=O)NC2CCN(c3nc(C)cc(C)c3C#N)CC2)cc(OC)c1 (centres undefined) | i | i | i | i | i | i
Cc1cc(C(=O)Nc2ccc(N3CCCC3)c(Cl)c2)ccc1[N+](=O)[O-] | i | i | ? | i | 10µM | i
CCCCn1c(CNC(=O)CC)nc2ccccc21 | i | i | i | i | i | i
COc1cc(/C=N/NC(=S)NCCN2CCOCC2)cc(OC)c1OC | i | i | ? | i | i | ?
COc1cccc(/C=C2\SC(=S)N(CCC(=O)NNC(=O)c3ccccc3OC)C2=O)c1 | i | i | ? | i | i | i
CN1C(=O)CSc2ccc(NC(=O)NCc3cccnc3)cc21 | i | ? | i | i | i | i
CC1=NN(C(N)=S)C(=O)C1N=Nc1ccccc1O (centres undefined) | i | i | i | ? | i | i
c1cncc(-c2ccc3ncnc(NCc4cccs4)c3c2)c1 | i | ? | nt | i | i | nt
O=C(N/N=C/c1cc2c3c(c1O)CCCN3CCC2)c1ccccc1O | i | ? | ? | ? | i | 20µM
CC(=O)C1=C(C)NC(SCC(=O)c2cc(Cl)ccc2Cl)=C(C#N)C1c1ccco1 (centres undefined) | i | ? | 6.3µM | i | i | 3.5µM
CC1CCCCN1C(=O)c1cc(-c2ccc3c(c2)OCO3)on1 (centres undefined) | ? | ? | i | ? | ? | i
O=C(Nc1cc(Cl)cc(Cl)c1)C1CCC(=O)N1Cc1ccccc1Cl (centres undefined) | i | i | ? | i | i | 16µM
CCCc1cc(=O)oc2cc(C)cc(OCC(=O)Nc3ccc(CN4CCOCC4)cc3)c12 | i | 14.6µM | i | i | i | i
O=C(NCCc1ccc(Cl)cc1)c1cnc2n(c1=O)CCS2 | i | ? | ? | ? | ? | i
CC1(C)CC(=O)C2=C(C1)NC(=O)NC2c1ccc(Cl)cc1 (centres undefined) | i | ? | i | i | i | i
Cc1nnc2sc(-c3csc4c3CCCC4)nn12 | i | ? | i | i | i | i
O=C1/C(=C\c2cccc([N+](=O)[O-])c2O)SC(=S)N1Cc1ccccc1 | i | 8.2µM | i | i | i | 15.8µM
COc1ccc(C(=O)Nc2cc(OC)ccc2OC)cc1 | i | ? | i | ? | i | i
CC1=CC(C)(C)Nc2ccc(OC(=O)C(C)N3C(=O)c4ccccc4C3=O)cc21 (centres undefined) | i | i | ? | i | i | 11µM
Cc1nc(NCc2ccccc2)c2nc(-c3ccccc3)n(C3CCN(Cc4ccccc4)C3)c2n1 (centres undefined) | nt | nt | i | nt | nt | i
Cc1ccc(NC(=O)C2CCCN(c3ncnc4c3nc3n4CCCCC3)C2)nc1 (centres undefined) | i | 3.3µM | i | i | i | i
SMILES | Giardia killer | ELG1 DNA repair | RORgamma inh | p53 reactivation | BRCA1 expr up | Gal4-VP16 FLuc
Cc1cc(/C=N/NC(=O)c2cccc(F)c2)c(C)n1-c1ccccc1 | i | ? | 5.62µM | ? | ? | 12.6µM
O=C(Nc1nnc(-c2ccccn2)o1)c1ccc(Br)cc1 | i | i | 0.63µM | i | i | 0.63µM
Cc1ccc(S(=O)(=O)/N=C2/NC(=O)/C(=C\c3cc(Br)cc(Br)c3O)S2)cc1 | i | i | 11µM | i | i | i
COc1ccc(C2CC(c3cccs3)=NN2C(=O)CSc2nc3ccccc3o2)cc1 (centres undefined) | i | i | i | i | i | i
COc1ccc(N(CC(=O)O)S(=O)(=O)c2ccc(OC)c(OC)c2)cc1 | i | i | i | i | i | i
COc1ccc(/C=C2/SC(=S)N(CCCC(=O)Nc3ccccc3C(=O)O)C2=O)cc1 | i | i | 1.4µM | i | i | 3.5µM
